From PubChem BioAssay (NCI)
About 83,000 compounds went through this panel and 20% of them were active in at least one assay; those are over-represented in the sample as a whole.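 Negative percent growth values reflect cell death: -40 means 40% of the cells present at the start died, and -100 means all died.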 Calls of active or inactive are those of the source.

Each compound was assayed on SK-MEL-28 melanoma (assay: NCI-60 one-dose screen, 48 h (100 = growth as untreated, 0 = no growth, -100 = all killed)). Settings: 10 µM unless noted.
Description: Growth inhibition of the SK-MEL-28 human tumor cell line is measured as a screen for anti-cancer activity. Cells are grown in 96 well plates and exposed to the test compound for 48 hours. Compounds are tested at a single concentration, which is 10^-5 M for most compounds. The reported endpoint is percent growth (GI% or GIPRCNT), where numbers from 0 - 100% represent growth inhibition, and numbers from -100% - 0 represent cell death. For example, a value of 40 represents 60% growth inhibition. A value of 0 means no net growth occurred over the course of the experiment. A value of -40 indicates 40% of cells at the beginning of the experiment died by the end of the experiment. A value of -100 means all cells are dead at the end of the experiment.
NCI-60 Human Tumor Cell Lines Screen was performed using the standard one-dose NCI protocol, which is described in more detail at https://dtp.cancer.gov/discovery_development/nci-60/default.htm.
Compounds with GIPRCNT values below 10 were considered active. Activity score was based on GIPRCNT using the following formula: […]
Score is 0 for GIPRCNT values of 100 or above, 50 for GIPRCNT values of 0, and 100 for GIPRCNT values of -100.

SMILES | growth
COc1cc(-c2cn(-c3ccc(Cl)c(Cl)c3)c(=O)[nH]2)cc(OC)c1OC | 110% (inactive)
C#CCN(CCCOc1ccc(Cl)cc1Cl)CCCSC(=O)CCCCCN1/C(=C\C=C2/CCCC(/C=C/C3=[N+](CCCCCC(=O)[O-])c4ccccc4C3(C)C)=C2Cl)C(C)(C)c2ccccc21 | -9.83% (active)
c1cc(CNC23CC4CC(CC(C4)C2)C3)cc(C[N+](Cc2cccc(CNC34CC5CC(CC(C5)C3)C4)c2)(Cc2cccc(CNC34CC5CC(CC(C5)C3)C4)c2)Cc2cccc(CNC34CC5CC(CC(C5)C3)C4)c2)c1 (stereo not given) | 51.5% [42 µM] (inactive)
COC(=O)/C=C1\SC(=Nc2cccc(Cl)c2)N(CCc2c[nH]c3ccccc23)C1=O | 64.8% (inactive)
COc1ccc2nc(-c3ccc(Cl)cc3)cc(-c3nnc(SCC(=O)Nc4ccc(/C(C)=N\O)cc4)o3)c2c1 | 72.6% (inactive)
COc1cc(/C=C/C(=O)/C=C/c2cc3ccc(Cl)cc3[nH]c2=O)ccc1O | 98.8% (inactive)
CCCCc1nc(Cl)c(C2CC(c3ccc(Cl)cc3)=NN2c2cc(Cl)cc(Cl)c2)[nH]1 (stereo not given) | 99.8% (inactive)
COC(=O)c1cc2c3c(cc(O)c2[nH]1)N(C(=O)C1Cc2cc(OC)c(OC)c(OC)c2N1)CC3CCl (stereo not given) | -6.29% (active)
COc1ccc(-n2cc(-c3ccc(Cl)c(Cl)c3)[nH]c2=O)cc1OC | 103% (inactive)
C1=CC2=CC=C3C=CC=C4C(c5nc6c7ccccc7c7ccccc7c6[nH]5)=CC(=C1)C2C34 (stereo not given) | 107% (inactive)
C=C1C(=O)O[C@H]2[C@H]1CC/C(COC(=O)CCCCCCC(=O)OC/C1=C/CC[C@@]3(C)O[C@H]3[C@H]3OC(=O)C(=C)[C@@H]3CC1)=C\CC[C@@]1(C)O[C@@H]21 | 48.8% (inactive)
C=C(C)[C@@H]1CC[C@]2(C(=O)OCCOCCOCC[P+](c3ccccc3)(c3ccccc3)c3ccccc3)CC[C@]3(C)[C@H](CC[C@@H]4[C@@]5(C)CC[C@H](C)C(C)(C)[C@@H]5CC[C@]43C)[C@@H]12 | -80% (active)
C=C1C(=O)O[C@H]2[C@H]1CC/C(C=Nc1c(N)cc(C(F)(F)F)cc1Br)=C\CC[C@@]1(C)O[C@@H]21 | -12.3% (active)
Cc1cc(C)cc(Nc2nccc(-c3c(-c4ccc(F)cc4)ncn3C3CCNCC3)n2)c1 | -34.7% (active)
COc1ccc(NC(=O)Nc2ccc(Nc3nc(C)cc(Nc4ccc(C)cc4)n3)cc2)cc1 | -76.8% (active)
COc1ccc2nc3c(n2c1)C(=O)C(=O)c1ccccc1-3 | -83.2% (active)
C[C@@H]1C(=O)[C@@H]2C[C@@H](O)[C@@H](O)C[C@]2(C)[C@H]2CC[C@@]3(C)C(=C12)CC[C@@H]3[C@@](C)(O)[C@H](O)CCC(C)(C)O | 113% (inactive)
CC(=O)c1c(OCC#N)ccc2c(C)cc(=O)oc12 | 93% (inactive)
COc1ccc(/C=C/C(=O)c2ccc(NC(=O)CSc3nnc(-c4ccc(OC)c(OC)c4)n3-c3ccccc3)cc2)cc1 | 95.8% (inactive)
CCCNc1nc(C)[nH]c(=O)c1S | 114% (inactive)

SMILES | growth
CCCCc1n(Cc2ccc3ccccc3c2)c2ccccc2[n+]1Cc1ccc2ccccc2c1 | -92.9% (active)
COC(=O)c1oc2c(C(=O)/C=C/c3ccc(OC)cc3)c(OCCCN3CCCCC3)ccc2c1C | -51.4% (active)
COc1ccc2c(c1)Oc1nc(N)c(C#N)c(N)c1C2Sc1ccc(O)cc1 (stereo not given) | 105% (inactive)
O=Cc1[nH]c(Sc2ccccc2)c2ccccc12 | 92.9% (inactive)
N#CCNc1ccc(C(=O)O)cc1 | 118% (inactive)
[2H]c1cc2c(c([2H])c1F)/C(=C/c1[nH]c(C)c(C(=O)NCCN(CC)CC)c1C)C(=O)N2 | 64.7% (inactive)
CC(=O)Nc1c(C(=O)Nc2ccccc2)sc2nc3c(cc12)C(OC(C)=O)CCC3 (stereo not given) | 88.9% (inactive)
COc1ccc(C2=NN(c3ccc(S(N)(=O)=O)cc3)C(c3ccc(Cl)cc3)C2)c(O)c1 (stereo not given) | 74.9% (inactive)
COc1cc([C@H](C)c2ccc3ccccc3c2)cc(OC)c1OC | 61.8% (inactive)
CCOC(=O)c1c(C(F)(F)F)n([O-])c2ccc(Cl)cc2[n+]1=O | -32.8% (active)
CN(C)c1ccc(-c2ccc3[nH]c(=O)nc(-c4ccc(F)cc4)c3c2)cn1 | 69.2% (inactive)
COc1ccc(-n2nc(C(=O)NCC(=O)O)nc2-c2ccccc2)cc1 | 108% (inactive)
O=C1NN(c2ccccc2)C(c2ccc3c(c2)OCO3)N2CCC[C@@H]12 (stereo not given in full) | 111% (inactive)
Nn1c(SCC(=O)Nc2ccc(Cl)cc2)nnc1-c1cc(F)c(Cl)cc1Cl | 98.1% (inactive)
Cc1nccc2c3ccc(OCc4cn(-c5ccc(Cl)cc5)nn4)cc3n(CC(C)C)c12 | 25.2% (inactive)
CC(=O)c1cc2c(N)c(C(=O)Nc3ccccn3)sc2nc1C | 82.1% (inactive)
Nc1c(C(=O)Nc2ccccc2)sc2nc3c(cc12)CN(C(=O)OCc1ccccc1)CC3 | 62.3% (inactive)
COc1ccc2c(c1)C1(C(=O)N2)C(C#N)=C(c2ccccc2)Nc2c1c(-c1ccccc1)nn2-c1ccccc1 (stereo not given) | 42.9% (inactive)
S=C(Nc1ccc(Cl)cc1)c1ccccn1 | 107% (inactive)
CC(=O)ON1CCCC(P(=O)(OCOC(=O)C(C)(C)C)OCOC(=O)C(C)(C)C)C1=O (stereo not given) | -46.9% (active)
